Experimental data published in PubChem BioAssay (NCI).
This is part of a sample that, as a whole, favours compounds with a hit. Of some 83,000 tested, about 20% had one in any assay.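 Plates (96-well) were seeded with cells, treated with compound at one concentration, and incubated for 48 hours before percent growth was determined.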 Values without a mark were called inactive. The source made the active and inactive calls. How the source made its calls: active means growth percent below 10; inactive means the rest.

These compounds were tested on SF-539 CNS (assay: NCI-60 one-dose screen, 48 h (100 = growth as untreated, 0 = no growth, -100 = all killed)). Settings: 10 µM unless noted.

SMILES	growth
Cn1c2ccccc2c2c3c(c4c5cc(Br)ccc5n(C)c4c21)C(=O)N(O)C3=O	-27.7% (active)
c1ccc2cc(Cn3cc(CSc4nc5ccccc5s4)nn3)ccc2c1	95.3%
COCCn1cc(-c2nc(-c3cc4cccnc4n3C)cs2)c2ccccc21	60.6%
COc1ccc(C2[C@@H](Cl)C(=O)N2c2cc(OC)c(OC)c(OC)c2)cc1Cl (stereo not given in full)	9.09% (active)
N#Cc1nn(-c2cc(=O)[nH]c3ccc(Br)cc23)c(N)c1C#N	105%
CC1=C2CC/C(C)=C/CC[C@]3(C)O[C@H]3CC/C(C)=C/[C@H]2OC1	95.1%
CN(C)CCCn1c2c(c3cnccc3c1=O)C(=O)c1ccccc1-2	-6.26% (active)
CN1CCOCCN(C)Cc2ccc3ccc(cc3c2)CN(C)CCOCCN(C)Cc2ccc3ccc(cc3c2)C1	79.3%
COc1ccc2c(O)c(/C=C3\N=Nc4ncccc43)oc2c1C[C@@H]1CCNC[C@H]1F	-48.2% (active)
COc1cc(/C=C2\C(=O)N(CCCOc3cc(O)c4c(=O)cc(-c5ccccc5)oc4c3)c3ccccc32)cc(OC)c1O	80.7%
Cc1ccc(S(=O)(=O)c2nc(-c3ccccc3)oc2SCC(N)=O)cc1	97.2%
C=CN(C(=O)N1CCN(c2cc3c(cc2F)c(=O)c(C(=O)O)cn3C2CC2)CC1)c1nc(-c2ccccc2)cs1	96.5%
Cc1ccc(NC(=O)c2sc3nc(C)c(C(O)c4ccccc4)cc3c2N)cc1 (stereo not given)	-4.25% (active)
Nc1c(Br)cc2c(c1Br)Cc1cc([N+](=O)[O-])ccc1-2	99.4%
Cn1cc(-c2nc3c(F)cc4[nH]ncc4c3c3c2CCCC3)c(C(F)(F)F)n1	27.9%
CCCCCc1ccc(S(=O)(=O)Nc2ccc3nc(N)oc3c2)cc1	71.3%
Nc1ncnc2c1N=C(c1ccc(F)cc1)CC(c1cccc(Nc3ccnc4cc(Cl)ccc34)c1)N2 (stereo not given)	80.6%
CCOC(=O)c1[nH]cc2c1CCc1sc(Nc3ccccn3)nc1-2	101%
C=C(C)[C@@H]1CC[C@]2(CO)CC[C@]3(C)[C@H](CC[C@@H]4[C@@](C)(CCCN)[C@H](C(=C)C)CC[C@]43C)[C@@H]12	-97.1% (active)
CCN1C(=O)N(c2ccccc2)C2NC(=S)N(/N=C/C=C/c3ccccc3OC)C21 (stereo not given)	-13.3% (active)

SMILES	growth
CN1c2ccccc2S(=O)(=O)n2c(SCC(=O)Nc3nc4ccc(F)cc4s3)nnc21	108%
Clc1ccc(Nc2nnc(CNc3ccccc3)c3ccccc23)cc1	34%
N#C/C(=C\c1ccc(-c2cccc(Cl)c2)o1)C(=O)Nc1ncc(Cc2ccc(Cl)cc2)s1	56.6%
CN(C)CCC(CCN(C)C)(C(=O)O)c1ccccc1	95.3%
CC1(C)CC[C@]23CC[C@]4(C)[C@H](CC[C@@H]5[C@@]6(C)C/C(=C/O)C(=O)C(C)(C)[C@@H]6CC[C@]54C)[C@H]2[C@H]1OC3	101%
CN(C)C1CN(C(=O)c2cc(-c3ccc4ncnc(N5CCc6cc(F)c(Cl)cc65)c4c3)cnc2N)C1	-1.35% (active)
Cc1[nH]n(-c2cccc(Cl)c2)c(=O)c1/C=C1\C=c2ccccc2=CC1=O	72.3%
COCCn1cc(-c2csc(-c3c[nH]c4ccccc34)n2)c2cccnc21	43.5%
COC(=O)c1c2c(c[n+]([O-])c1C)C(=O)C=C(NCc1ccccc1)C2=O	-99% (active)
ClC(Cl)c1nc(-c2ccccc2)n2nc(-c3ccccc3)cc2n1	0.564% (active)
CN(C)c1ccc([C@@H](C(=O)Nc2cccc([N+](=O)[O-])c2)N(C(=O)c2cc3ccccc3[nH]2)c2cccc([N+](=O)[O-])c2)cc1	90.3%
CC(C)(Sc1cc(C(C)(C)C)c(O)c(C(C)(C)C)c1)Sc1cc(C(C)(C)C)c(OC(=O)CCC(=O)O)c(C(C)(C)C)c1	47.8%
COc1cc(C=C2C(=O)NC(=S)NC2=O)cc(CN2CCCC2)c1O	101%
Cc1cc(C)c2c(c1)N(C)c1ncnc(-n3c(C)nc4cc(C)ccc43)c1CC2C (stereo not given)	25.2%
Brc1ccc(Nc2nc(Nc3cnc4ccccc4c3)c3[nH]cnc3n2)cc1	87.4%
COc1cc(C[C@H]2COc3cc(O)cc(O)c3C2=O)ccc1O	3.27% (active)
CC(=O)c1c(Nc2cccc(F)c2)[nH]c2c(Cl)cc(Cl)c(Cl)c2c1=O	4.02% (active)
COC12C=C/C(=C(/C(=O)OCc3csc(SC)n3)C(=O)CCCCCCCCC3(OC)C=C/C(=C(/C(=O)OCc4cnc(SC)s4)C(=O)CCCCCCCC1)O3)O2 (stereo not given)	27.4%
COC12C=C/C(=C(/C(=O)OCCSc3ccnn3C)C(=O)CCCCCCCCC3(OC)C=C/C(=C(/C(=O)OCCSc4ccnn4C)C(=O)CCCCCCCC1)O3)O2	-0.264% (active)
O=C(/C=C/C12c3ccccc3C(c3ccccc31)C1C(=O)NC(=O)C12)c1ccco1 (stereo not given)	30.8%
